# Experimental data taken from PubChem BioAssay AID504447 (The Scripps Research Institute Molecular Screening Center, 2011).
# Results with a measured potency or affinity are listed apart. Calls of active or inactive are those of the source. The rule behind the calls is not given here.
# Biological target: Peroxisome proliferator-activated receptor gamma (Homo sapiens) (UniProt P37231)
# Assay: PPARg partial agonists, dose response, cell-based, luminescence, assay provider (AID 504447)
# Chain of Peroxisome proliferator-activated receptor gamma (Homo sapiens) (P37231 whole entry, looked up): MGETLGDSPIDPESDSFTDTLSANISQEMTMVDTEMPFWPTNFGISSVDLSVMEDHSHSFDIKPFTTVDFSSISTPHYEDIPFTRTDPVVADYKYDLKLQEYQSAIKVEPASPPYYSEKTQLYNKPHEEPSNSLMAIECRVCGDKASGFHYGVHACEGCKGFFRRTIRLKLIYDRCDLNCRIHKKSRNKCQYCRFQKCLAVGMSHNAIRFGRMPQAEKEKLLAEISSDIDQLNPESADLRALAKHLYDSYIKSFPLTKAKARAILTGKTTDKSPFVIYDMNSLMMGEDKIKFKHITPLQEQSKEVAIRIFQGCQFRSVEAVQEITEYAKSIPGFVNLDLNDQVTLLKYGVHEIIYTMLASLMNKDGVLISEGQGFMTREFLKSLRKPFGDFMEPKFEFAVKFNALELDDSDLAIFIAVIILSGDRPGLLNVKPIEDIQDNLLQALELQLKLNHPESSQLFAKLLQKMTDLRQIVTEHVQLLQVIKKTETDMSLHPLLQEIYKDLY
row,Structure (SMILES),outcome
1,Cc1cc(C)c2nc(N3C(=O)C(O)=C(C(=O)c4ccco4)C3c3ccc(O)cc3)sc2c1 (stereo not given),inactive
2,COc1ccc(O)c(C(=O)c2cc(C#N)c(=O)n(-c3ccc(Cl)cc3)c2)c1,inactive
3,CC(Oc1ccc2c(c1)oc(=O)c1ccccc12)C(=O)NC(Cc1c[nH]c2ccc(O)cc12)C(=O)O (stereo not given),inactive
4,COc1cc(C2/C(=C(/O)c3ccc(F)cc3)C(=O)C(=O)N2CCCC(=O)O)ccc1O (stereo not given),inactive
5,CCOc1cccc(/C(O)=C2/C(=O)C(=O)N(Cc3ccco3)C2c2ccncc2)c1 (stereo not given),inactive
6,CCOc1ccc(CN2CCN(Cc3cccc4nonc34)CC2CCO)cc1 (stereo not given),inactive
7,Cc1ccccc1NC(=O)CC1C(=O)Nc2ccccc2N1CC(=O)N(C)C1CCS(=O)(=O)C1 (stereo not given),inactive
8,Cc1ccc2nc(N3C(=O)C(O)=C(C(=O)c4ccco4)C3c3cccc(O)c3)sc2c1 (stereo not given),inactive
9,O=C(CSc1nc(=O)n(CCCN2CCOCC2)c2c1CCC2)Nc1cccc(F)c1,inactive
10,O=C(CSc1nnc(Cc2cc(=O)[nH]c(=O)[nH]2)n1-c1ccc(Cl)cc1)N1CCc2ccccc21,inactive
11,O=C1C(=O)N(CCCn2ccnc2)C(c2ccc(Cl)cc2)/C1=C(\O)c1ccc2c(c1)OCCO2 (stereo not given),inactive
12,COc1ccc(CNC(=O)Cn2c(=O)n(CCC(=O)N3CCCCC3)c(=O)c3sccc32)cc1,inactive
13,O=C(O)CCN1C(=O)/C(=C/c2ccc(C(F)(F)F)cc2C(F)(F)F)SC1=S,inactive
14,Cc1ccc2cc(CN(Cc3ccccc3)Cc3nnnn3C3CCCC3)c(=O)[nH]c2c1,inactive
15,O=C(c1cccc(N2C(=O)C3C4C=CC(C4)C3C2=O)c1)N1CCN(c2ccccc2Cl)CC1 (stereo not given),inactive
